Screening results as filed in PubChem BioAssay.
Only some compounds are listed: those with a hit (about 11% of all), similar ones and a draw of the others.
G9a inh = qHTS Assay for Inhibitors of Histone Lysine Methyltransferase G9a; 350,000 compounds, 8.8% hits; G9a H3K9 monomethylation, AlphaScreen, 2 h; Potency, µM (series often up to 102 µM), for inactives: top-dose activity, negative = inhibition, most hits filed as inhibitors; Histone-lysine N-methyltransferase EHMT2 (Homo sapiens), Q96KQ7; AID 504332, 2011; note: % is set by controls: 0 for no effect and ±100 for the full control effect; nearly all actives have a fitted effect of over 75% in size
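AlphaScreen read-out: biotin-H3K9 peptide (500 nM) methylation by 20 nM enzyme with 20 uM SAM, 2 h at room temperature after 15 min compound preincubation; anti-monomethyl H3K9 antibody plus donor/acceptor beads, 10 min dark.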
L3MBTL1 block = qHTS Assay for the Inhibitors of L3MBTL1. AlphaScreen L3MBTL1–H3K9me1 peptide binding. 230,000 compounds, 0.66% hits. AID 485360, 2010. Potency, µM (doses to about 57.1 µM), inactives show top-dose activity, negative = inhibition, hits mostly inhibitors. Lethal(3)malignant brain tumor-like protein 1 (Homo sapiens), Q9Y468; note: % is set by controls: 0 for no effect and ±100 for the full control effect; nearly all actives have a fitted effect of over 60% in size
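Displacement of a biotinylated histone H3(1-15) peptide monomethylated at Lys9 (75 nM) from L3MBTL1 (50 nM) was measured by AlphaScreen after a 30 min room-temperature compound incubation; cefsulodin titration served as intraplate control.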
HP1b binding inh = HTS for Inhibitors of HP1-beta Chromodomain Interactions with Methylated Histone Tails. AlphaScreen HP1-beta / biotin-H3K9me3 peptide binding. 390,000 compounds, 0.56% hits. Potency, µM (top dose mostly 114 µM), inactives show at the highest dose activity change, negative = inhibition, usual class: inhibitors; note: nearly all actives have a fitted effect of over 70% in size
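HP1-beta protein (50 nM final) preincubated 30 min at room temperature with biotinylated H3(1-18)K9me3 peptide (50 nM) in PBS pH 7.4, 0.01% Tween-20, then compound added for 30 min. AlphaScreen streptavidin donor/nickel chelate acceptor beads (10 ug/mL final), 30 min dark, luminescence read.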
JMJD2A Tudor = qHTS Assay for Inhibitors of JMJD2A-Tudor Domain; Lysine-specific demethylase 4A (Homo sapiens), O75164; AlphaScreen JMJD2A-Tudor / H3K4me3 peptide binding; Potency, µM (doses to about 114 µM), without a hit: at the top dose activity change, negative = inhibition, most hits filed as inhibitors; 390,000 compounds, 4.4% hits; AID 504339, 2011; note: % is set by controls: 0 for no effect and ±100 for the full control effect; nearly all actives have a fitted effect of over 50% in size
BAZ2B inh = qHTS Assay for Inhibitors of BAZ2B; Bromodomain adjacent to zinc finger domain protein 2B (Homo sapiens), Q9UIF8; AlphaScreen BAZ2B-H3K14Ac peptide displacement; Potency, µM (titrated, usually from 114 µM), inactives show at the top dose activity change, negative = inhibition, most hits filed as inhibitors; 360,000 compounds, 4.4% hits; AID 504333, 2011; note: % is set by controls: 0 for no effect and ±100 for the full control effect; nearly all actives have a fitted effect of over 60% in size
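BAZ2B (50 nM) with biotin-H3(5-23)K14Ac peptide (50 nM) in PBS pH 7.4, 0.01% Tween-20, preformed 30 min, then compound 30 min at room temperature; top concentration 110uM. AlphaScreen streptavidin donor/nickel chelate acceptor beads (10 ug/mL final), 20 min dark, signal read.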
Active calls of the source: *; ? = inconclusive; . = no result shown; ! = not confirmed by another sample; [ ] = another dose, or the depositor's remark. Calls come from the whole dose curve; as a rule, active = well fitted inhibition curve with a large enough effect; inconclusive = small, poorly fitted or top-dose-only effect; inactive = no such curve, though single readings can be large or run the other way. Potency is the fitted concentration of half-maximal effect.

SMILES	G9a inh	L3MBTL1 block	HP1b binding inh	JMJD2A Tudor	BAZ2B inh
Cc1ccc(S(=O)(=O)NC(Cc2cnc[nH]2)C(=O)O)cc1 (stereo not given)	?	4%	12%	13µM*	-25%
CCCCC[C@@H](/C=C/C=C\C/C=C\C/C=C\CCCC(=O)O)OO	27%[59 µM]	.	.	.	.
COc1cccc(CNCCc2c[nH]c3ccccc23)c1OC	?	.	28%	3%	-16%
CC(C)Cn1c(-c2cccc(S(=O)(=O)N3CCOCC3)c2)n[nH]c1=S	.	2%	12%	7.1µM*	.
CN(C)c1ccc2c(c1)N=C(c1ccco1)OP2(=S)N1CCOCC1 (stereo not given)	14µM*	-8%	11µM*	79µM*	?
CN(c1ccccc1)S(=O)(=O)c1ccc2ccccc2c1	28%	12%	102%	58%	46%
C=CCn1c(O)c(/C=N/NC(=O)c2ccncc2)c(=O)[nH]c1=O	1%	.	42%	-23%	79µM*
O=C1NC(=S)NC(=O)C1=Cc1ccc(OCC(=O)N2CCCC2)cc1	14µM*	.	?	45µM*	?
Cc1cccc(-c2nn3c(=O)cc(CN4CCN(C(=O)COc5ccc(Cl)cc5)CC4)nc3s2)c1	-31%[59 µM]	.	16%[57 µM]	-6%	3%
CC1(C)CC(=O)C=C(NCCN2CCN(C(=O)Cc3ccc(Cl)cc3)CC2)C1	71µM*	-14%	20%	-3%	6%
COc1cc2c(cc1OC)[C@@]13CCN4CC5=CCOC6CC(=O)N2C1[C@H]6[C@@H]5C[C@@H]43 (stereo not given in full)	-2%[2.33 µM]	.	.	.	.
O=C(Nc1ccccc1)N1CC[C@@]2(CCCN(C(=O)Oc3ccccc3)C2)C1	-1%[12.7 µM]	.	.	.	.
Cc1ccccc1-n1c(CNc2ccccc2)nc2ccccc2c1=O	.	.	33%	-29%	.
O=P(/C(=N/O)N1CCCCC1)(N1CCOCC1)N1CCOCC1	56µM*	-2%	24%	2%	8%
c1cc(CN2CCCC3(CCNCC3)C2)ccn1	-9%[12.7 µM]	.	.	.	.
Cc1nc2ccccc2n1C1CCN(Cc2nnnn2CCc2ccccc2)CC1	50µM*	-3%	11%	?	?
O=C(N/N=C/c1c(O)n(-c2ccccc2)c(=S)[nH]c1=O)c1ccccc1	5%	.	32%	45µM*	45µM*
N#C/C(=C\c1ccc(O)c(O)c1)C(=O)NCCCNC(=O)/C(C#N)=C/c1ccc(O)c(O)c1	1.7µM*	.	.	.	.
CC(=O)NC(Cc1ccc(N(CCCl)CCCl)cc1)C(=O)NC(C(=O)O)C(C)C (stereo not given)	-48%	-4%	21%	1%	-38%
O=c1c2ccccc2nc(CNc2ccccc2)n1-c1ccccc1	32µM*	-13%	45%	-24%	-12%
Cc1cccc(N2C(=O)NC(=O)/C(=C\C=C\c3ccco3)C2=O)c1	4µM*	?	-20%	?	?
CCOc1cc(C=C2C(=O)NC(=O)NC2=O)ccc1OCC(=O)N1CCOCC1	8.9µM*	-2%	53%	-8%	-5%
CCc1n[nH]c(=S)n1/N=C/c1c(C)nn(-c2ccccc2)c1Cl	1.8µM*	.	35%	?	-4%
O=C(c1ccccc1)C(CN1CCCC1)c1ccccc1 (stereo not given)	-10%[59 µM]	0%	37%	-4%	10%
C=CCN1C(=O)/C(=C/c2ccc(Br)s2)C(=O)NC1=S	3.2µM*	-10%	-13%	45µM*	56µM*
NCC(CC(=O)O)c1ccc(Cl)s1 (stereo not given)	37%[59 µM]	.	.	.	.
Cn1c(O)c(C(=O)c2ccccc2)c(=O)n(C)c1=O	-7%[12.7 µM]	-6%	45%	-18%	6%
CCOc1ccc(C2c3c(-c4ccccc4O)n[nH]c3C(=O)N2Cc2ccncc2)cc1 (stereo not given)	3%[59 µM]	.	25%	?	-30%
COCC(=O)N(c1c(C)cccc1C)C(C)C(=O)OC (stereo not given)	3%[12.7 µM]	.	.	.	.
Cc1cc(C)c(C(=O)CN2CCOCC2)c(C)c1	3.2µM*	1%	64%	?	-7%
